# Luc counter: Counterscreen for Luciferase (Kinase-Glo TM) Inhibition | Kinase-Glo luciferase, ATP luminescence, 8 min | AID 1379, 2008 | Potency, µM (doses to about 38.3 µM), inactives show top-dose activity change, negative = inhibition, usual class: inhibitors | 200,000 tested, 0.28% active | Luciferin 4-monooxygenase (Photuris pensylvanica), Q27757; further: on the % scale 0 is the no-effect control and ±100 the full control effect; nearly all actives have a fitted effect of over 60% in size
#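 Luminescence was the read-out, taken after 8-minute incubation at ambient temperature. Luciferase turned over luciferin with 10 uM ATP in imidazole pH 7.2 buffer containing KCl, MgCl2, Tween 20 and BSA.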
# NPC1 prom act: qHTS Assay for NPC1 Promoter Activators; Huh7 NPC1 promoter luciferase reporter, 24 h; Potency, µM (top dose mostly 9.22 µM), for inactives: at the top dose activation, usual class: activators; 320,000 tested, 2.4% active; further: % of control where 0% means no effect; nearly all actives have a fitted effect of over 60% in size
#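 Readout is luciferase luminescence, reflecting NPC1 promoter activation in stably transfected Huh7 cells after 24 h compound exposure at 37 °C in reduced-serum medium with 10% FBS.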
# ELG1 genotox: qHTS screen for small molecules that induce genotoxicity in human embryonic kidney (HEK293T) cells expressing luciferase-tagged ELG1. HEK293T ELG1-luciferase reporter, luminescence, 16 h. Potency, µM (top dose mostly 46 µM), for inactives: at the top dose activity change, positive = activation, actives largely listed as activators. 330,000 tested, 1.3% active. AID 504466, 2011; further: % of control where 0% means no effect; nearly all actives have a fitted effect of over 60% in size
#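 Reporter readout depends on ELG1 protein level, which increases with genetic stress. After 16 hr compound exposure at 37 °C, luciferase activity was quantified using ONE-Glo.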
# SMN2 splice enh: qHTS Assay for Enhancers of SMN2 Splice Variant Expression; HEK293 SMN2-luciferase splicing reporter, luminescence, 30-36 h; Potency, µM (highest dose often 46.1 µM), inactives show top-dose activity change, positive = activation, hits mostly activators; 210,000 tested, 2.8% active; further: % of control where 0% means no effect; nearly all actives have a fitted effect of over 55% in size
#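 HEK293 cells carry an SMN2 […]–luciferase reporter in which exon 7 inclusion puts luciferase in frame. Cells were plated 10-12 h before compound addition, then incubated 30-36 h at 37C. ONE-Glo luminescence was read; sodium butyrate at 4.5 mM final served as control.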
# FLuc counter: qHTS profiling assay for firefly luciferase inhibitor/activator using purifed enzyme and Km concentrations of substrates (counterscreen for miR-21 project) | purified FLuc, Km substrates, luminescence inhibition | Luciferin 4-monooxygenase (Photinus pyralis), P08659 | 360,000 tested, 6.9% active | Potency, µM (doses to about 57.5 µM), for inactives: top-dose activity change, negative = inhibition, actives largely listed as inhibitors;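 further: plate controls were vehicle for no effect and reference inhibitor for full effect; nearly all actives have a fitted effect of over 55% in size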
# Target sequence (P08659 whole entry, looked up): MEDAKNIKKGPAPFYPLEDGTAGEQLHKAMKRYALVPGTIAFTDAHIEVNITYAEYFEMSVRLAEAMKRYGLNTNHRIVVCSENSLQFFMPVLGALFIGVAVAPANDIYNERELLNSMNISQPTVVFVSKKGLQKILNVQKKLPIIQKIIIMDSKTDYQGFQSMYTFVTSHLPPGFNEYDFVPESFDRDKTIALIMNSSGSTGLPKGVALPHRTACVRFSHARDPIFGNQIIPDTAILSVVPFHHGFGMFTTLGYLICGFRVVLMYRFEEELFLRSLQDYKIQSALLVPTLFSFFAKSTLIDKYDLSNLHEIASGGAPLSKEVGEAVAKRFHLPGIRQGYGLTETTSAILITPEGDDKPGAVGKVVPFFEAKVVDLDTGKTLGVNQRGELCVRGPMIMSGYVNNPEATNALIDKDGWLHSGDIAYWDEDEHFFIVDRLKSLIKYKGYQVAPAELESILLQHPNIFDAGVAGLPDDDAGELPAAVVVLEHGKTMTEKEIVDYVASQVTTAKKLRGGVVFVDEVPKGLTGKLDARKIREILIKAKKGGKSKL
#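 Purified P. pyralis luciferase, 10 nM final, with Km-level 10 uM D-luciferin and 10 uM ATP in 50 mM Tris acetate pH 7.5, 10 mM Mg acetate, 0.01% Tween-20, 0.05% BSA; 6-point qHTS titration about 60 µM downward; luminescence read.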
# Rab9 prom act: qHTS Assay for Rab9 Promoter Activators; Huh7 Rab9 promoter-luciferase reporter, luminescence, 24 h; Potency, µM (series often up to 9.22 µM), for the others: at the top dose activation, negative = inhibition, hits mostly activators; 320,000 tested, 2.8% active; further: % of control where 0% means no effect; nearly all actives have a fitted effect of over 60% in size
#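 Cells were plated at 1500 per well in reduced-serum medium with 10% FBS and left 2 h. Compound in DMSO was then added for 24 h at 37 °C. Reporter signal was read by luminescence after 10 min with luciferase detection reagent.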
# Starred values were filed as active, the others as inactive; ? = inconclusive; nt = no result shown; [ ] = dose if it differs, or a comment. Rows were chosen to be rich in hits. Some 7.5% of all compounds tested hit in one or more screens of this group. The call rests on the fitted dose curve; in most records, active means well fitted curve in the direction sought with a large enough effect; inconclusive means small, poorly fitted or top-dose-only effect, or another doubt; inactive means no such curve, though single readings can be large; an effect the other way counts as inactive or inconclusive. Potency means the concentration at half of the fitted maximal effect.
SMILES,Luc counter,NPC1 prom act,ELG1 genotox,SMN2 splice enh,FLuc counter,Rab9 prom act
Cc1ccc(S(=O)(=O)c2nnn3c2nc(NC(C)c2ccccc2)c2sccc23)cc1 (stereo not drawn),nt,nt,nt,nt,-1%,nt
Cc1cc(C)c(NC(=O)Cc2csc(C)n2)c(Cl)c1,nt,nt,nt,0%,-7%,nt
COc1ccc(CCNC(=O)c2cc(S(=O)(=O)N3CCOCC3)ccc2F)cc1,nt,1%,-3%,nt,nt,-2%
Cc1sc2nc(-c3ccccn3)[nH]c(=O)c2c1-c1ccccc1,-14%,24%,?,52%,11µM*,28%
O=C(CNC(=O)c1ccc(Cl)c([N+](=O)[O-])c1)NCC1CCCO1 (stereo not drawn),nt,1%,0%,nt,2%,-1%
Cc1ccc2nc(NC(=O)c3cc(=O)c4cc(C)c(C)cc4o3)sc2c1,nt,nt,nt,-5%,-8%,nt
Cc1cc(=O)[nH]c(SCC(=O)N2C(C)CCCC2C)n1 (stereo not drawn),nt,0%,6%,nt,0%,3%
COc1ccc(CNC(=O)c2cccnc2Sc2ccc(Cl)cc2)cc1,2%,-1%,1%,-8%,-1%,3%
Cc1cccc(NC(=O)COc2ccc3c(c2)CCC3)n1,nt,25%,17%,nt,11µM*,?
C/C(N)=C(/C#N)C(=O)COC(=O)c1cc2c(s1)CCCC2,-4%,1%,?,24%,15µM*,-19%
COc1ccc(CNc2nc3ccccc3n2C)c(O)c1,nt,2.5µM*,?,nt,8.5µM*,3.2µM*
COC(=O)c1ccc(/C=C/C(=O)c2cccc(OC)c2)cc1,-9%,?,?,20%,9.5µM*,?
CC(=O)NCCC(=O)N1CCCC(CNC(=O)c2ccc(-c3ccccc3)cc2)C1 (stereo not drawn),-3%,-4%,9%,-3%,15µM*,11%
CC1CCCCN1C(=O)C1CC(c2ccc(F)cc2)=NO1 (stereo not drawn),nt,?,18%,nt,21µM*,2µM*
Cc1cccc(OC(=O)CSc2nnc(-c3cccs3)o2)c1C,nt,nt,nt,nt,0%,nt
O=C(Nc1nnc(-c2ccccc2F)s1)Nc1ccccc1F,2%,?,11%,?,6%,2µM*
COCCNC(=O)/C(C#N)=C/c1ccc(C(=O)O)cc1,1%,-3%,-2%,-2%,3%,0%
CC(C)C(=O)Nc1ccc(-c2nc3ccccc3c(=O)o2)cc1,-9%,9%,-1%,nt,0.3µM*,3%
NS(=O)(=O)OCc1ccc(C(F)(F)F)cc1,nt,-1%,2%,nt,3%,0%
CCCn1nnc(NC(=O)c2cc3ccccc3o2)n1,-7%,2.5µM*,5.8µM*,10µM*,19µM*,?
CC(=O)N1CC=CC1(CC(C)C)C(=O)NCC1CC1 (stereo not drawn),-1%,nt,nt,?,nt,nt
Nc1nn(-c2ccccc2)nc1C(=O)OCc1ccccc1,nt,13%,?,30%,15µM*,18%
O=C(Nc1ccc(Cl)c(Cl)c1)c1ccncc1,-4%,26%,7%,18%,?,22%
O=C(c1ccc(CSc2nc3ccncc3n2Cc2ccccc2F)cc1)N1CCCCCC1,nt,nt,nt,-18%,24µM*,nt
Cc1cc(C)n(C(N)=NC(=O)c2ccc([N+](=O)[O-])cc2)n1,nt,2.8µM*,?,nt,?,2.5µM*
SMILES,Luc counter,NPC1 prom act,ELG1 genotox,SMN2 splice enh,FLuc counter,Rab9 prom act
COc1cc2ccccc2cc1C(=O)Nc1ccc(C)cn1,nt,?,2.9µM*,nt,3µM*,?
Cc1ccc(S(=O)(=O)N2CCN(CC(=O)N/N=C/c3ccco3)CC2)cc1,-2%,-1%,5%,-2%,4%,-1%
O=C(Nc1nc(-c2ccccn2)cs1)C1CCCC1,0%,29%,0%,30%,24µM*,?
Cc1ccccc1C(=O)NNc1ncnc2c1cnn2-c1cccc(Cl)c1,nt,nt,nt,nt,4%,nt
Cc1ccc2c(COC(=O)c3ccccc3OC(F)F)cc(=O)oc2c1,nt,2%,?,nt,4.8µM*,1%
COc1ccc(OCC(=O)Nc2cc(OC)ccc2N2CCCCC2)cc1,nt,-1%,-11%,nt,4%,-6%
Cc1ccc(C(=O)NCCOc2cccc(C)c2)cc1,1%,29%,?,26%,24µM*,27%
CN(C(=O)c1ccco1)c1nc(-c2ccc(F)cc2)cs1,nt,3.5µM*,?,nt,2.7µM*,2.8µM*
CCOc1ccc(CCn2c3c(c(=O)[nH]c2=O)C(NC(=O)c2ccccc2)(C(F)(F)F)C(=O)N3)cc1OCC (stereo not drawn),nt,nt,nt,0%,-7%,nt
COc1ccccc1NC(=O)C1CCN(S(=O)(=O)c2ccc3c(c2)NC(=O)CO3)CC1,nt,0%,2%,nt,1%,-10%
N/C(=N\OC(=O)CCc1ccccc1)c1ccccc1Cl,1%,7%,?,9%,24µM*,28%
CCOC(=O)c1[nH]c(C)c(CCC(=O)NCc2ccc(C)cc2)c1C,nt,nt,nt,nt,-1%,nt
COc1ccc(/C=N/Nc2nc3ccccc3c(=O)n2-c2ccccc2)cc1OC,-25%,18%,10%,-9%[1.84 µM],1.9µM*,?
COc1ccccc1-c1coc2cc(O)cc(O)c2c1=O,-3%,21%,16µM*,25%,21µM*,?
O=C(Nc1ccc2[nH]ncc2c1)c1ccccc1Br,nt,3.2µM*,8%,nt,17µM*,?
CCCCOC(=O)CSc1nnc(-c2ccc(C)cc2)o1,nt,nt,nt,4%,?,nt
Cn1c(=O)n(C)c2cc(/C=C3/SC(=O)N(CC(=O)N4CCOCC4)C3=O)ccc21,-1%,-1%,?,7%,-23%,-4%
CCC(=O)N1c2ccccc2CC1C(=O)NCc1cc(Br)ccc1OC (stereo not drawn),nt,nt,nt,nt,-1%,nt
COc1ccc(CNC(=O)c2cc(-c3ccc(C)c(C)c3)n[nH]2)cc1,nt,nt,nt,nt,11µM*,nt
O=C(C#Cc1ccccc1)c1cccc([N+](=O)[O-])c1,18%,1%,10%,-30%,11µM*,0%
